Compound activity deposited in PubChem by National Center for Advancing Translational Sciences (NCATS).
MCF10A rerep – inducers of DNA re-replication in MCF 10A breast cells; MCF 10A DNA re-replication, Hoechst nuclear intensity, 48 h; Potency, µM (titrated, usually from 46.1 µM), without a hit: at the top dose activity, positive = re-replication, hits mostly activators; 350,000 compounds, 2.9% hits; further: potency means the concentration at half of the fitted maximal effect; % of control where 0% means no effect; nearly all actives have a fitted effect of over 50% in size
Gal4-VP16 FLuc – inhibits Gal4-VP16 luciferase reporter, ROR gamma counter-screen; 310,000 compounds, 3.5% hits; Drosophila S2 Gal4-VP16 UAS-luciferase, luminescence, 20 h; AID 2546; Potency, µM (highest dose often 53.6 µM), for inactives: at the top dose activity, negative = inhibition, actives largely listed as inhibitors;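 further: Gal4-VP16 expression switched on by copper sulfate through the metallothionein promoter; potency means the concentration at half of the fitted maximal effect; on the % scale 0 is the no-effect control and ±100 the full control effect; nearly all actives have a fitted effect of over 50% in size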
SW480 rerep – inducers of DNA re-replication in SW480 colon cancer cells | SW480 DNA re-replication, Hoechst DNA content imaging, 48 h | Potency, µM (top dose mostly 46.1 µM), inactives show at the highest dose re-replication activation, most hits filed as activators | 340,000 compounds, 1.8% hits; further: potency means the concentration at half of the fitted maximal effect; % of control where 0% means no effect; nearly all actives have a fitted effect of over 55% in size
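DNA re-replication was detected as more nuclei of elevated Hoechst intensity after 48 hr exposure to compound (23 nL pinned per well of 250 cells).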
BCR signal inh – blocks chronic active B-cell receptor signaling | ABC-DLBCL IkBa-CBG/CBR reporter, luminescence ratio, 4 h | Potency, µM (doses to about 46.1 µM), inactives show top-dose activity change, negative = inhibition, hits mostly inhibitors | 340,000 compounds, 0.05% hits; active means well fitted inhibition curve with a large enough effect in the signal ratio, with a control signal flat, not every such curve was filed as active; inconclusive means small, poorly fitted or top-dose-only effect, or effect the other way, or a change in a side signal; the % refers to the signal ratio;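 further: potency means the concentration at half of the fitted maximal effect; plate controls were basal doxycycline-induced cells for no effect and cells given 10 µM MG132 for full effect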
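Compounds up to 46 uM were incubated four hours with TMD8 cells whose green CBG68 luciferase is fused to IkappaBalpha; red CBR luminescence normalised the signal, and concentration-effect curves were fitted to fusion, red and ratio data.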
RORg inh – blocks mouse ROR gamma transcriptional activity. Drosophila S2 Gal4-RORgamma UAS-luciferase reporter, 20 h. AID 2551. P51450. Potency, µM (series often up to 53.6 µM), without a hit: at the highest dose activity change, negative = inhibition, most hits filed as inhibitors. 310,000 compounds, 5.4% hits; further: potency means the concentration at half of the fitted maximal effect; on the % scale 0 is the no-effect control and ±100 the full control effect; nearly all actives have a fitted effect of over 60% in size
Target sequence (P51450 whole entry, looked up, the tested form may be a part): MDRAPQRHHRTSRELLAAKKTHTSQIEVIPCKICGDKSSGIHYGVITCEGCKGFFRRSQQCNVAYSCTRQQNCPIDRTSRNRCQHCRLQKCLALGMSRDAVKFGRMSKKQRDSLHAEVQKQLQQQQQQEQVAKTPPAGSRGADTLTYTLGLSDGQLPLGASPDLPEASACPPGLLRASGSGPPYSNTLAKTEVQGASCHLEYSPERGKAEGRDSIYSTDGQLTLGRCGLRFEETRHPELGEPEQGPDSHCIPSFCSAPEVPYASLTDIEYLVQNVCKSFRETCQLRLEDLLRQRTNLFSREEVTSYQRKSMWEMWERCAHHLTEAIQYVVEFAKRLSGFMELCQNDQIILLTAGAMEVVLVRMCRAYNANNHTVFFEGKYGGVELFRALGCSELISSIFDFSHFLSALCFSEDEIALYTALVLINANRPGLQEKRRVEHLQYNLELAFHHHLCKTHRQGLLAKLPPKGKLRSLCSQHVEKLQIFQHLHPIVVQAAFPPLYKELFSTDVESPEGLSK
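Schneider cells (Drosophila), stable Gal4 DBD–ROR gamma + UAS-luc; 1 hr cmpd preincubation; Cu2+ induction 700 uM final; 20 hr ambient; luminescence.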
Giardia killer – Giardia lamblia killing. Giardia lamblia trophozoite viability. activity change, % at 7.66 µM, hits read low. 340,000 compounds, 0.15% hits. AID 540267; in the data active means activity change below about -80%; inconclusive means between about -30% and that limit;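 further: parasites exposed to compound for two days anaerobically before the ATP read; on the % scale 0 is the no-effect control and ±100 the full control effect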
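Anaerobic 48 hrs incubation at 37 deg C of 100 trophozoites/well with test compounds; ATPLite 1-Step luminescence, 15-30 min RT, reports cellular ATP as viability.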
Numbers without * were called inactive; ? = inconclusive; · = not tested or not shown; [ ] = dose if it differs, or a comment. The list is not random: actives were taken first. Their share in the collection is about 8.3%. Unless noted, the call rests on the fitted dose curve; in most records, active means well fitted curve in the direction sought with a large enough effect; inconclusive means small, poorly fitted or top-dose-only effect, or another doubt; inactive means no such curve, though single readings can be large; an effect the other way counts as inactive or inconclusive.

SMILES	MCF10A rerep	Gal4-VP16 FLuc	SW480 rerep	BCR signal inh	RORg inh	Giardia killer
O=[N+]([O-])c1nn(-c2cccc(Cl)c2)n(O)c1=NCc1cccnc1	11%	?	3%	15%	34%	-20
COc1ccc(OC)c(NC(=O)c2ccno2)c1	19%	-5%	5%	3%	3%	26
COc1ccc(N2CCN(CC(=O)NCc3ccc(Cl)cc3)CC2)cc1	2%	4%	-10%	-4%	?	2
CCOC(=O)C1=C(C)NC(=S)NC1c1ccc(-c2ccc(Cl)cc2)o1 (centres undefined)	?	6.3µM*	19%	?	2.5µM*	2
CCOc1ccc(NC(=S)Nc2cccc3ccccc23)cc1	11%	8.9µM*	0%	-5%	7.9µM*	0
COC(=O)c1c(-c2ccccc2)csc1N	7%	-6%	0%	·	32%	20
COc1ccc2c(c1)CCCC21NC(=O)N(CC(=O)N2CC(C)OC(C)C2)C1=O (centres undefined)	0%	·	-4%	-1%	·	2
O=C(CCSc1nc(-c2ccc3c(c2)OCO3)cc(C(F)(F)F)n1)NCc1ccccc1	?	1%	4%	-15%	17%	-5
CC(=O)c1cc(-c2ccc(F)cc2)n(CCC(=O)NC2CCCCC2)c1C	·	·	·	-9%	·	·
N#C/C(=C\c1ccccn1)c1nc2ccccc2s1	15µM*	?	16µM*	-3%	?	11
COc1cc(OC)c(NC(=S)NCc2ccccc2)cc1Cl	-2%	?	-3%	0%	11µM*	-16
CCOC(=O)N/N=C\c1ccc([N+](=O)[O-])s1	10%	3%	?	5%	-14%	-99*
CCOc1c2ccc(C(=O)NCC34CC5CC(CC(C5)C3)C4)cc2nn1CC	-29%	11µM*	19%[9.22 µM]	8%	?	-16
COc1ccc(C(=O)N2CCC3(CCN(Cc4cc(C(F)(F)F)cc(C(F)(F)F)c4)CC3)CC2)cc1	·	-10%	·	·	1%	·
O=C(CNC(=O)c1ccco1)N=Nc1c(O)n(CCc2ccccc2)c2ccccc12	?	-4%	1.8µM*	?	0%	2
C=CCn1c(C)cc(C2=NNC(=NC(C)(C)C)SC2)c1C	?	10µM*	7%	?	11µM*	?
CCN(C(=S)NCc1ccccc1)c1ccccc1	20%	-8%	-1%	-11%	14µM*	-2
Cc1cc(C(=O)COC(=O)COc2ccc(C#N)cc2)c(C)n1C1CC1	?	·	-13%	-10%	·	-11
Cc1cccc2nc(COc3ccc4ccccc4c3Br)cn12	?	?	6%	?	8.9µM*	?
Cc1cc(S(=O)(=O)N2CCCc3ccccc32)ccc1-n1cnnn1	12%	-21%	-6%	-4%	16%	2
COc1cc(C(=O)NCC(=O)N2CCN(S(=O)(=O)c3ccccc3)CC2)cc(OC)c1OC	-4%	·	-612%	-2%	·	-17
COCCn1c(C)nnc1SCC(=O)Nc1ccccc1[N+](=O)[O-]	-5%	6%	-6%	15%	9%	-5
C=CCNC(=S)NNC(=O)c1ccc(OCCCC)cc1	18%	?	-2%[9.22 µM]	-7%	8.9µM*	-25
CCC1NC(=O)C(NC(=O)c2ncccc2O)C(C)OC(=O)C(c2ccccc2)NC(=O)C2CC(=O)CCN2C(=O)C(Cc2ccccc2)N(C)C(=O)C2CCCN2C1=O (centres undefined)	0%	-4%	11%	·	32%	·
C=CCn1c(COc2ccc(Cl)cc2)nnc1SCC(=O)NCC(=O)OCC	?	?	-2%	4%	11µM*	2
SMILES	MCF10A rerep	Gal4-VP16 FLuc	SW480 rerep	BCR signal inh	RORg inh	Giardia killer
CCN1C(=O)c2cccc3c(S(=O)(=O)Nc4ccncc4)ccc1c23	1%	1%	0%	?	0%	-13
N#Cc1ccccc1COc1ccc(/C=C/C(=O)O)cc1	-5%	0.71µM*	-4%	-1%	0.18µM*	-2
O=C(O)c1ccc(C[n+]2c(-c3ccccc3)csc2Nc2ccccc2)cc1	?	-17%	0%	11%	5.6µM*	-16
Nn1c(SCC(=O)Nc2nc3ccccc3s2)nncc1=O	9%	-2%	2%	-1%	32µM*	-19
CC(=O)NC(=S)Nc1cccc2c(C)cc(C)nc12	0%	11µM*	13%	4%	1.6µM*	2
Cc1cc(C(=O)N/N=C/c2ccc(-c3ccc([N+](=O)[O-])cc3Cl)o2)n[nH]1	18µM*	-15%	18µM*	-1%	-29%	-1
Cc1noc(NS(=O)(=O)c2ccc(NC(=O)c3oc4ccc(Cl)cc4c3C)cc2)c1C	?	28%	-7%	1%	?	-9
CCC1(c2ccccc2)NC(=S)N(c2ccc(C)c(C)c2)N1 (centres undefined)	-2%	?	-6%	?	2.8µM*	-3
OC(COc1ccccc1)CN1CCCC1 (centres undefined)	-3%	-13%	-23%	2%	-12%	26
CC/C(=N\NC(=S)Nc1ccc(OC)cc1)c1ccc(OC(F)F)cc1	?	?	?	-2%	13µM*	-7
CC(C)Nc1nc(-c2cccnc2)nc(-c2ccccc2)c1C#N	23%	0%	-4%	?	1%	2
CC(C)NC(=O)C1CCN(C2CCN(C(=O)c3cc4c(s3)CCCCC4)CC2)CC1	1%	7.9µM*	-2%	-1%	10µM*	-4
CCc1ccc(/C=C/c2c([N+](=O)[O-])c(=O)n(C)c(=O)n2C)cc1	13µM*	0%	?	?	?	-4
O=[N+]([O-])c1ccc(N2CCN(C(=S)Nc3ccc(F)cc3F)CC2)cc1	-23%	?	-35%	3%	13µM*	1
C[C@H](CO)N1C[C@H](C)[C@@H](CN(C)Cc2ccncc2)Oc2c(NC(=O)CCC(F)(F)F)cccc2C1=O	-9%	·	-72%[9.22 µM]	-1%	·	4
COc1ccc(COC(=O)N/N=C2/C[C@@H](O)[C@@H](O)[C@@H]3[C@@H]4C(=O)N(Cc5ccc6c(c5)OCO6)C(=O)[C@H]4CC[C@H]23)cc1	·	-2%[10 µM]	·	·	2%[10 µM]	·
O=C(O)c1cc(-c2ccccc2)nc2nc(N3CCCCC3)sc12	·	-2%	·	?	16%	·
Cc1cccc([C@H]2[C@@H]3C=CCC[C@@]3(C)C(=O)N2Cc2ccccc2)c1	·	21%	·	·	43%	·
COc1cccc(CC(=O)N(CCC2=CCCCC2)c2c(N)n(Cc3ccccc3)c(=O)[nH]c2=O)c1	0%	·	-7%	-21%	·	-8
